# Results taken from article PMC11102866, “Nucleosome-bound NR5A2 structure reveals pioneer factor mechanism by DNA minor groove anchor competition”.
# Numbering of substitutions follows the chain as printed. In names and notes the source's numbering stands.
# B1: 28 (nucleosome)
# DNA 1: ATCCTGGAGAATCCCGGTGCCGAGGCCGCTTCAAGGCCAGTAGACAGCTCTAGCACCGCTTAAACGCACGTACGCGCTGTCCCCCGCGTTTTAACCGCCAAGGGGATTACTCCCTAGTCTCCAGGCACGTGTCAGATATATACATCCTGTGAT
# DNA 2: ATCACAGGATGTATATATCTGACACGTGCCTGGAGACTAGGGAGTAATCCCCTTGGCGGTTAAAACGCGGGGGACAGCGCGTACGTGCGTTTAAGCGGTGCTAGAGCTGTCTACTGGCCTTGAAGCGGCCTCGGCACCGGGATTCTCCAGGAT
# modifications: reconstituted with mouse histones H2A, H2B, H3.3 and H4
# B2: 33 (nucleosome)
# DNA 1: B1 DNA 1 with T31C, C32A, A34T, G35T, G36T, C38A, T41G, A42C, G43C
# DNA 2: B1 DNA 2 with C111G, T112G, A113C, G116T, C118A, C119A, T120A, G122T, A123G
# modifications: reconstituted with mouse histones H2A, H2B, H3.3 and H4
# B3: 31 (nucleosome)
# DNA 1: B1 DNA 1 with T31C, C32A, A34T, G35C, G36A, C37A, C38G, A39G, G40C, T41C
# DNA 2: B1 DNA 2 with A113G, C114G, T115C, G116C, G117T, C118T, C119G, T120A, G122T, A123G
# modifications: reconstituted with mouse histones H2A, H2B, H3.3 and H4
# B4: 4 (nucleosome)
# DNA 1: ATCCTGTCAAGGCCAGGTGCCGAGGCCGCTCAATTGGTCGTAGACAGCTCTAGCACCGCTTAAACGCACGTACGCGCTGTCCCCCGCGTTTTAACCGCCAAGGGGATTACTCCCTAGTCTCCAGGCACGTGTCAGATATATACATCCTGTGAT
# DNA 2: ATCACAGGATGTATATATCTGACACGTGCCTGGAGACTAGGGAGTAATCCCCTTGGCGGTTAAAACGCGGGGGACAGCGCGTACGTGCGTTTAAGCGGTGCTAGAGCTGTCTACGACCAATTGAGCGGCCTCGGCACCTGGCCTTGACAGGAT
# modifications: reconstituted with mouse histones H2A, H2B, H3.3 and H4
# B5: 35 (nucleosome)
# DNA 1: B4 DNA 1 with T7G, C8A, A9G, G11A, G12T, A15C, G40A, T41A, A42G, A44C
# DNA 2: B4 DNA 2 with T110G, T112C, A113T, C114T, T139G, C142A, C143T, T145C, G146T, A147C
# modifications: reconstituted with mouse histones H2A, H2B, H3.3 and H4
# B6: 32 (nucleosome)
# DNA 1: ATCCTGGAGAATCCCGGTGCCGAGGCCGCTCAATTCAAGGCCAACAGCTCTAGCACCGCTTAAACGCACGTACGCGCTGTCCCCCGCGTTTTAACCGCCAAGGGGATTACTCCCTAGTCTCCAGGCACGTGTCAGATATATACATCCTGTGAT
# DNA 2: ATCACAGGATGTATATATCTGACACGTGCCTGGAGACTAGGGAGTAATCCCCTTGGCGGTTAAAACGCGGGGGACAGCGCGTACGTGCGTTTAAGCGGTGCTAGAGCTGTTGGCCTTGAATTGAGCGGCCTCGGCACCGGGATTCTCCAGGAT
# modifications: reconstituted with mouse histones H2A, H2B, H3.3 and H4
# B7: 38 (nucleosome)
# DNA 1: B6 DNA 1 with C36G, A37G, A38T, G39C, C41T, C45G, A46G, G47C, T49A
# DNA 2: B6 DNA 2 with A105T, C107G, T108C, G109C, G113A, C115G, T116A, T117C, G118C
# modifications: reconstituted with mouse histones H2A, H2B, H3.3 and H4
# B8: 34 (nucleosome)
# DNA 1: B6 DNA 1 with C36G, A37T, A38C, G39A, G40A, C41G, C42G, A43C, A44C, C45A
# DNA 2: B6 DNA 2 with G109T, T110G, T111G, G112C, G113C, C114T, C115T, T116G, T117A, G118C
# modifications: reconstituted with mouse histones H2A, H2B, H3.3 and H4
# B9: 25 (nucleosome)
# DNA 1: ATCCTGGAGAATCCCGGTGCCGAGGCCTCAAGGCCAGTCGTAGACAGCTCTAGCACCGCTTAAACGCACGTACGCGCTGTCCCCCGCGTTTTAACCGCCAAGGGGATTACTCCCTAGTCTCCAGGCACGTGTCAGATATATACATCCTGTGAT
# DNA 2: ATCACAGGATGTATATATCTGACACGTGCCTGGAGACTAGGGAGTAATCCCCTTGGCGGTTAAAACGCGGGGGACAGCGCGTACGTGCGTTTAAGCGGTGCTAGAGCTGTCTACGACTGGCCTTGAGGCCTCGGCACCGGGATTCTCCAGGAT
# modifications: reconstituted with mouse histones H2A, H2B, H3.3 and H4
# B10: 26 (nucleosome)
# DNA 1: B9 DNA 1 with T28G, C29T, A30C, G32A, C34G, A36C, G37A
# DNA 2: B9 DNA 2 with C117T, T118G, G120C, C122T, T124G, G125A, A126C
# modifications: reconstituted with mouse histones H2A, H2B, H3.3 and H4
# B11: 29 (nucleosome)
# DNA 1: B1 DNA 1 with T31C, C32T, A33C, G35A, C37G, A39C, G40A
# DNA 2: B1 DNA 2 with C114T, T115G, G117C, C119T, T121G, G122A, A123G
# modifications: reconstituted with mouse histones H2A, H2B, H3.3 and H4
# B12: 27 (nucleosome)
# DNA 1: B1 DNA 1 with T31C, C32A, A34G, G36C, C38A, A39C
# DNA 2: B1 DNA 2 with T115G, G116T, C118G, T120C, G122T, A123G
# modifications: reconstituted with mouse histones H2A, H2B, H3.3 and H4
# B13: 30 (nucleosome)
# DNA 1: B9 DNA 1 with T28G, A30T, A31C, G32A, G33T, C35A, T38G, G40C, T41A
# DNA 2: B9 DNA 2 with A113T, C114G, A116C, G119T, C121A, C122T, T123G, T124A, A126C
# modifications: reconstituted with mouse histones H2A, H2B, H3.3 and H4
# B14: 36 (nucleosome)
# DNA 1: ATCCTGGAGAATCCCGGTGCCGAGGCCGCTCAATTGGTTCAAGGCCACTCTAGCACCGCTTAAACGCACGTACGCGCTGTCCCCCGCGTTTTAACCGCCAAGGGGATTACTCCCTAGTCTCCAGGCACGTGTCAGATATATACATCCTGTGAT
# DNA 2: ATCACAGGATGTATATATCTGACACGTGCCTGGAGACTAGGGAGTAATCCCCTTGGCGGTTAAAACGCGGGGGACAGCGCGTACGTGCGTTTAAGCGGTGCTAGAGTGGCCTTGAACCAATTGAGCGGCCTCGGCACCGGGATTCTCCAGGAT
# modifications: reconstituted with mouse histones H2A, H2B, H3.3 and H4
# B15: 37 (nucleosome)
# DNA 1: B14 DNA 1 with T39C, C40T, A41C, G43A, C45G, A47C, C48A
# DNA 2: B14 DNA 2 with G106T, T107G, G109C, C111T, T113G, G114A, A115G
# modifications: reconstituted with mouse histones H2A, H2B, H3.3 and H4
# Tests used:
# [1] = target: NR5A2 wild type;histone octamer (Homo sapiens;, UniProt O00482;C0HKE1;Q6ZWY9;P84244;P62806 1-541;2-130;2-126;2-136;2-103, |); assay: SeEN-seq (EMSA of nucleosome library followed by sequencing); 0.8 uM human NR5A2; 20 mM Tris-HCl pH 7.5, 120 mM NaCl, 1 mM MgCl2, 10 uM ZnCl2, 1 mM DTT, 100 ug/ml BSA, room temperature, 30 min; 0.1 uM nucleosome library; high values mean tight binding
# [2] = target: mouse Nr5a2 wild type;histone octamer (Mus musculus;, UniProt P45448;C0HKE1;Q6ZWY9;P84244;P62806 1-560;2-130;2-126;2-136;2-103, |); assay: SeEN-seq (EMSA of nucleosome library followed by sequencing); 1.2 uM mouse Nr5a2; 20 mM Tris-HCl pH 7.5, 120 mM NaCl, 1 mM MgCl2, 10 uM ZnCl2, 1 mM DTT, 100 ug/ml BSA, room temperature, 30 min; 0.1 uM nucleosome library; high values mean tight binding
Binder,binding signal [1],binding signal [2]
B1,"0.697 log2 enrichment (bound/unbound, relative to Widom 601)","0.72 log2 enrichment (bound/unbound, relative to Widom 601)"
B2,"2.48 log2 enrichment (bound/unbound, relative to Widom 601)","2.25 log2 enrichment (bound/unbound, relative to Widom 601)"
B3,"0.845 log2 enrichment (bound/unbound, relative to Widom 601)","0.725 log2 enrichment (bound/unbound, relative to Widom 601)"
B4,"4.82 log2 enrichment (bound/unbound, relative to Widom 601)","3.77 log2 enrichment (bound/unbound, relative to Widom 601)"
B5,"0.694 log2 enrichment (bound/unbound, relative to Widom 601)","0.841 log2 enrichment (bound/unbound, relative to Widom 601)"
B6,"1.82 log2 enrichment (bound/unbound, relative to Widom 601)","1.7 log2 enrichment (bound/unbound, relative to Widom 601)"
B7,"0.852 log2 enrichment (bound/unbound, relative to Widom 601)","0.628 log2 enrichment (bound/unbound, relative to Widom 601)"
B8,"1.32 log2 enrichment (bound/unbound, relative to Widom 601)","1.03 log2 enrichment (bound/unbound, relative to Widom 601)"
B9,"0.708 log2 enrichment (bound/unbound, relative to Widom 601)","0.587 log2 enrichment (bound/unbound, relative to Widom 601)"
B10,"0.635 log2 enrichment (bound/unbound, relative to Widom 601)","0.66 log2 enrichment (bound/unbound, relative to Widom 601)"
B11,"0.778 log2 enrichment (bound/unbound, relative to Widom 601)","0.664 log2 enrichment (bound/unbound, relative to Widom 601)"
B12,"0.842 log2 enrichment (bound/unbound, relative to Widom 601)","0.575 log2 enrichment (bound/unbound, relative to Widom 601)"
B13,"0.787 log2 enrichment (bound/unbound, relative to Widom 601)","0.718 log2 enrichment (bound/unbound, relative to Widom 601)"
B14,"0.81 log2 enrichment (bound/unbound, relative to Widom 601)","0.77 log2 enrichment (bound/unbound, relative to Widom 601)"
B15,"0.722 log2 enrichment (bound/unbound, relative to Widom 601)","0.546 log2 enrichment (bound/unbound, relative to Widom 601)"
